Test results published in PubChem BioAssay.
Active and inactive are the calls of the source.

Tests used:
[1] = small molecules captured by biotinylated probe aFSTL3 – biochemical, small-molecule microarray, fluorescence 635/667, stem cell growth factor project, primary screen (AID 1064); details: higher = more signal;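 note: measures binding of the biotinylated anti-FSTL3 antibody to printed compounds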
[2] = binders from COS7 lysate, DM2A8 probe, primary screen, torsin A project, cell lysate, small-molecule microarray, fluorescence 635/667 (AID 1065); details: higher = more signal, COS7 lysate expressing mutant human TOR1A
[3] = small molecules captured by biotinylated probe aFGF2 – biochemical, small-molecule microarray, fluorescence 635/667, stem cell growth factor project, primary screen (AID 1067); details: higher = more signal;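 note: measures binding of biotinylated aFGF2 protein to printed compounds on slides; z-score merges feature fluorescence and signal-to-noise across triplicate slides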
[4] = small molecules captured by biotinylated probe aFGF10 – biochemical, small-molecule microarray, fluorescence 635/667, stem cell growth factor project, primary screen (AID 1071); details: higher = more signal;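 note: score merges 667 nm spot intensity and signal to noise from triplicate slides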
[5] = target: Neurogenic locus notch homolog protein 2 (Homo sapiens) (UniProt Q04721); test: small molecules binding Notch2 protein – biochemical, small-molecule microarray, 635 nm fluorescence, stem cell growth factors, primary screen (AID 1073); details: higher = more signal
Chain of Neurogenic locus notch homolog protein 2 (Homo sapiens) (Q04721 whole entry, looked up, canonical isoform): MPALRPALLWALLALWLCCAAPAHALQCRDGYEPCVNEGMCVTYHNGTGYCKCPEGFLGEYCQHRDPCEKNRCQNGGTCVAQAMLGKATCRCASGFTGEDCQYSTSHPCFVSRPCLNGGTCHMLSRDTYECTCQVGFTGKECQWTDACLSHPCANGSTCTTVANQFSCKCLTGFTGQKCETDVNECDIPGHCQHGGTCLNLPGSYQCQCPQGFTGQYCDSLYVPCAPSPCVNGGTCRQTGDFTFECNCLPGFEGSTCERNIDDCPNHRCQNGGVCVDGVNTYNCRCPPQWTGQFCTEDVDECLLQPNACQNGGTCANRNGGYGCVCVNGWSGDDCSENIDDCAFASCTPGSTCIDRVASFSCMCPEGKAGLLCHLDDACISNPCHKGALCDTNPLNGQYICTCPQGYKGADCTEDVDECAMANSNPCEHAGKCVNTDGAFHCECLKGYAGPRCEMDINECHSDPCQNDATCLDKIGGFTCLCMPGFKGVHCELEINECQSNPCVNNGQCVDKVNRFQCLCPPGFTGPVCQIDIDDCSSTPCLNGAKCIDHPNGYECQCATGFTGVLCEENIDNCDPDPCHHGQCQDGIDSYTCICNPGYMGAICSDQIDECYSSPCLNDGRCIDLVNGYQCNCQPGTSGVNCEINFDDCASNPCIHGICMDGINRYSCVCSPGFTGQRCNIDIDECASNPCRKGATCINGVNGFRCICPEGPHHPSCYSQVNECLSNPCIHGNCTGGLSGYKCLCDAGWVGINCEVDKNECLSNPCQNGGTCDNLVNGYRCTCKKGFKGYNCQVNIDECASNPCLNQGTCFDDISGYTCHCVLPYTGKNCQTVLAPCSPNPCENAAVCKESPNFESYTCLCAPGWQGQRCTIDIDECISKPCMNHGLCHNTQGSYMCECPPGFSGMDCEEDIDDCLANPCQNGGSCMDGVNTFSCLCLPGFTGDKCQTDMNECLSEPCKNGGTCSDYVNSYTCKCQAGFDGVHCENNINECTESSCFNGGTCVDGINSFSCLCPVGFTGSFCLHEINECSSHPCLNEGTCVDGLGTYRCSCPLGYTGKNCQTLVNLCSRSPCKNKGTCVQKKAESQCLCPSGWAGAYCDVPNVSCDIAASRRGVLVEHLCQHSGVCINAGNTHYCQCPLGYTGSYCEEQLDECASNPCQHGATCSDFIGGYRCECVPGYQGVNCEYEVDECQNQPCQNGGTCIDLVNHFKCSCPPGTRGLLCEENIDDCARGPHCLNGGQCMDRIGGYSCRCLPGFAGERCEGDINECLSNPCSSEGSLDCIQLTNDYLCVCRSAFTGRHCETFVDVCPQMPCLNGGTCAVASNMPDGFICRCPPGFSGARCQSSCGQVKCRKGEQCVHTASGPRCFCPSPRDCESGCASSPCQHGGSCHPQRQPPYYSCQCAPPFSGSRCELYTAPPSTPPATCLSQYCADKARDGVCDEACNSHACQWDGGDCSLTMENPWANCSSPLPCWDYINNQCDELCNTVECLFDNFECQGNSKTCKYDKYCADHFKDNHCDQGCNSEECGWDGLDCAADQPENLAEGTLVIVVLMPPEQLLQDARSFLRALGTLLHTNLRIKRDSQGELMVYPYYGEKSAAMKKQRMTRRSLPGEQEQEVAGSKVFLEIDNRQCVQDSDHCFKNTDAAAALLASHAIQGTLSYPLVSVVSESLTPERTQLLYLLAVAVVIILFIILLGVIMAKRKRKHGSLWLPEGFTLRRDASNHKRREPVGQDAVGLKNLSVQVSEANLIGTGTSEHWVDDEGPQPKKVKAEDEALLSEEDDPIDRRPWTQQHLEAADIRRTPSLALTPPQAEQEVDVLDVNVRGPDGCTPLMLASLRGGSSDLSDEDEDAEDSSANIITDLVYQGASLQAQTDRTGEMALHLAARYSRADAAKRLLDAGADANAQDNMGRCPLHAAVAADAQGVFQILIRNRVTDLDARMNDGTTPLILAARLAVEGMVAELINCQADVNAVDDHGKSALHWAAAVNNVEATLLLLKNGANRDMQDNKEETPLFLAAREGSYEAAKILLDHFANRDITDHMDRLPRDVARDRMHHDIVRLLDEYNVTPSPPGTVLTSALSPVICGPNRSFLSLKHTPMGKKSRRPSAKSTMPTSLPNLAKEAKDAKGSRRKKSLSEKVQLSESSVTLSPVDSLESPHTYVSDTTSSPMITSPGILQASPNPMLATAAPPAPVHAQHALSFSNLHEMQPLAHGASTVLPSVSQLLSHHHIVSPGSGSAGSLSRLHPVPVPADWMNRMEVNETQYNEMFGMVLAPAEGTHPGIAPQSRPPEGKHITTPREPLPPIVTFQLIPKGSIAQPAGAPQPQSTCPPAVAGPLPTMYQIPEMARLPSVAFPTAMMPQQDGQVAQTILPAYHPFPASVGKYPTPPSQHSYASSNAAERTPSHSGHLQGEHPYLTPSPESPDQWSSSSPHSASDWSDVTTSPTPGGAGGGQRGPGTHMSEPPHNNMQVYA

[6] = target: Pro-neuregulin-1, membrane-bound isoform (Homo sapiens) (UniProt Q02297); test: small molecules binding neuregulin-1 protein – biochemical, small-molecule microarray, fluorescence 635/667, psychiatric disease protein project, primary screen (AID 1075); details: NRG1 binding, 635 nm fluorescence, higher = more signal;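 note: score combines 667 nm spot fluorescence with signal to noise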
Chain of Pro-neuregulin-1, membrane-bound isoform (Homo sapiens) (Q02297 whole entry, looked up, the tested form may be a part, canonical isoform): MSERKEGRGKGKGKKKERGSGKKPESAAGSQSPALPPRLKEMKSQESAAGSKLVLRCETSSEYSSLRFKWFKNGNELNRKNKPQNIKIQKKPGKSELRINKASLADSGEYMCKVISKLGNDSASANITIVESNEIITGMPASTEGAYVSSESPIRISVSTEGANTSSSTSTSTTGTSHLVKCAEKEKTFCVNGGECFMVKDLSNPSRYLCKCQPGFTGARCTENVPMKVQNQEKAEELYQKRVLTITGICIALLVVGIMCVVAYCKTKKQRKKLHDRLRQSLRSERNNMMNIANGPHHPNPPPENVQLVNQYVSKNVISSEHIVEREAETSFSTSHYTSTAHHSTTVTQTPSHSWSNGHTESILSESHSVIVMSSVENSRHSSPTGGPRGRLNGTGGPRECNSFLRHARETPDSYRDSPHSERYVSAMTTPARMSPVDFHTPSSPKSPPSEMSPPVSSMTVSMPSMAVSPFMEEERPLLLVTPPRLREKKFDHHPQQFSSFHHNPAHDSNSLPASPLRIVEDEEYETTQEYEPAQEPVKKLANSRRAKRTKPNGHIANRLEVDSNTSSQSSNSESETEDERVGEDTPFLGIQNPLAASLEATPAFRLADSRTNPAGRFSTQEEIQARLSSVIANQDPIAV

[7] = test system: Neuregulin-1 EGF-like domain; test: small molecules binding NRG1 EGF domain – biochemical, small-molecule microarray, 635 nm fluorescence, primary screen (AID 1081); details: higher = more signal;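 note: binding of the protein to compounds printed on small-molecule microarray slides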
[8] = FRG1 expression reporter modulators in myotubes – cell-based, C2C12 myotubes, firefly/Renilla luciferase, luminescence, FRG1 inhibition for FSHD, primary screen (AID 1084); details: FRG1 promoter luciferase, higher = more signal, called active from +8 up or from −8 down
[9] = small molecules captured by biotinylated probe aFST – biochemical, small-molecule microarray, fluorescence 635/667, stem cell growth factor project, primary screen (AID 1086); details: higher = more signal;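 note: score merges 667 nm fluorescence with signal-to-noise of each printed compound spot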
[10] = binders of probe aHhip on microarray, primary screen, stem cell growth factor project, biochemical, small-molecule microarray, fluorescence 635/667 (AID 1087); details: higher = more signal;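 note: score merges spot fluorescence at 667nm with spot signal to noise ratio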
[11] = test system: PRMT1 (protein arginine N-methyltransferase 1); test: small molecules binding arginine methyltransferase PRMT1 – biochemical, small-molecule microarray, 635 nm fluorescence, primary screen (AID 1088); details: higher = more signal;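 note: binding of Prmt1 protein to compounds spotted on small-molecule microarray slides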
[12] = growth effects on S. cerevisiae YJM789 – YJM789 clinical isolate, OD600, 24 h, basal, primary screen (AID 1089); details: higher = more signal, called active from +8 up or from −8 down;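 note: growth of clinical yeast isolate S. cerevisiae YJM 789 seeded 1000 cells per well; test concentration not given here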
[13] = S. pombe growth modifiers, basal conditions – strain 972, OD600, 24 h, no modulator, primary screen (AID 1090);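 note: basal condition with compound alone and no growth modifier present; test concentration not given here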; details: S. pombe 972 growth, higher = more signal, called active from +8 up or from −8 down
[14] = budding yeast growth modifiers under rapamycin – strain BY4716, OD600, 96 h, primary screen (AID 1091); note: test concentration not given here; details: S. cerevisiae BY4716 + rapamycin, higher = more signal, called active from +8 up or from −8 down
[15] = target: Torsin-1A-interacting protein 2 (Homo sapiens) (UniProt Q8NFQ8); test: small molecules binding lysate-expressed LULL1 – cell lysate, human LULL1 lysate, 635/667 nm fluorescence, primary screen (AID 1092); details: small-molecule microarray, hLULL1 lysate binding, 635 nm fluorescence; higher = more signal;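 note: probe is lysate of COS7 cells overexpressing human LULL1; score merges per-feature 667 nm fluorescence with signal-to-noise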
Chain of Torsin-1A-interacting protein 2 (Homo sapiens) (Q8NFQ8 whole entry, looked up): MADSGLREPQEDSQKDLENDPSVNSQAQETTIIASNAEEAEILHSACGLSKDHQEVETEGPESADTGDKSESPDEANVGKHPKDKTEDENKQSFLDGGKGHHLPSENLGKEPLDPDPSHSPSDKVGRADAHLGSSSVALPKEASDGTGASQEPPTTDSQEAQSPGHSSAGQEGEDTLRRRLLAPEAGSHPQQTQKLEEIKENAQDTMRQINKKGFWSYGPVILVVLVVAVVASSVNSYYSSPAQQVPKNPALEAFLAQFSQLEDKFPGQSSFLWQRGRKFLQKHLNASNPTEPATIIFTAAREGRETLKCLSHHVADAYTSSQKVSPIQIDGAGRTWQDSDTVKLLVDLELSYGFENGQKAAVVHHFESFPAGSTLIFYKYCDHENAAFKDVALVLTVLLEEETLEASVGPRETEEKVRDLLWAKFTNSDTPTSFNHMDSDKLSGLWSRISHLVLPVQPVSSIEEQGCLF

[16] = optical density change of DRC41 E. coli – strain DRC41, OD650, 24 h, E. coli filamentation project, primary screen (AID 1093);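 note: MC1000 strain lacking acrAB efflux and sulA so SOS filamentation is blocked; test concentration not given here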; details: E. coli DRC41 growth, higher = more signal, called active from +8 up or from −8 down
[17] = probe aLefty2 binding to arrayed compounds – biochemical, biotinylated probe, 635/667 nm fluorescence, primary screen (AID 1094); details: small-molecule microarray, higher = more signal;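 note: score merges spot fluorescence near 667 nm with spot signal-to-noise ratio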
[18] = test system: Noggin (protein binding on small-molecule microarray); test: small molecules binding Noggin protein – biochemical, 635/667 nm fluorescence, primary screen (AID 1095); details: 635 nm fluorescence, higher = more signal;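 note: score merges 667 nm feature fluorescence with signal to noise over triplicate slides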
[19] = target: Neurogenic locus notch homolog protein 3 (Homo sapiens) (UniProt Q9UM47); test: small molecules binding NOTCH3 protein – biochemical, 635/667 nm fluorescence, primary screen (AID 1096); details: small-molecule microarray, 635 nm fluorescence, higher = more signal
[20] = probe aEGFR binding to arrayed compounds – biochemical, biotinylated probe, 635/667 nm fluorescence, primary screen (AID 1097); details: small-molecule microarray, higher = more signal;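 note: probe is a biotinylated anti-EGFR antibody binding compounds printed on slides; score combines fluorescence near 667 nm and signal to noise of each spot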

Compound | composite z-score [1] | composite z-score [2] | composite z-score [3] | composite z-score [4] | composite z-score [5] | composite z-score [6] | composite z-score [7] | z-score [8] | composite z-score [9] | composite z-score [10] | composite z-score [11] | z-score [12] | z-score [13] | z-score [14] | composite z-score [15] | z-score [16] | composite z-score [17] | composite z-score [18] | composite z-score [19] | composite z-score [20]
CS(=O)(=O)CCOC(=O)C1=CC(CCCO)=CC(c2ccc(CN3CCCC3)cc2)N(Cc2cc3c(cc2Br)OCO3)C=C1C(=O)OCCS(C)(=O)=O (stereo not given) | 0.26 | 1.77 | 0.127 | 1.22 | 1.38 | 2.1 | 1.25 | -0.271 (inactive) | 0.624 | 0.224 | 1.46 | 0.978 (inactive) | -5.34 (inactive) | -1.62 (inactive) | 2.5 | -0.567 (inactive) | 0.0417 | 0.334 | 1.15 | 0.101
CN1C2C=C(CCCO)C(C3C(=O)N(C(N)=O)C(=O)C32)C1c1ccc(CN2CCCC2)cc1 (stereo not given) | 0.0355 | -0.214 | -0.143 | -0.0598 | -0.851 | -0.612 | -0.24 | 0.75 (inactive) | -0.887 | 0.141 | -0.378 | -1.64 (inactive) | 0.715 (inactive) | -0.55 (inactive) | -0.736 | 0.194 (inactive) | -0.253 | -0.354 | -0.615 | -0.242
COc1ccc([Si](C)(C)[C@@H]2[C@@H](CCO)O[C@]3(C(=O)N(Cc4ccc(N5C(=O)COc6ccccc65)cc4)c4ccccc43)[C@H]2C)cc1 | -0.0069 | 0.408 | -0.0474 | 1.24 | 1.18 | 1.01 | 1.17 | -2.74 (inactive) | 0.288 | 0.0373 | 1.5 | 3.6 (inactive) | -0.0953 (inactive) | 35.7 (active) | 2.44 | 0.49 (inactive) | -0.0375 | 1.17 | 0.767 | 0.0192
C=CCOC(=O)[C@H]1[C@@H]2C(=O)O[C@@H](c3ccccc3)[C@@H](c3ccccc3)N2[C@@H](c2ccc(OCCOC(=O)[C@H]3C[C@H]4C(=O)N[C@@H](CC(C)C)C(=O)N4[C@H]3c3ccc(O)cc3)cc2)[C@]12C(=O)Nc1ccc(I)cc12 | -0.921 | 1.1 | -0.0355 | 0.69 | 0.82 | 0.731 | 1.34 | 1.11 (inactive) | -0.742 | -0.263 | 1.54 | 1 (inactive) | -1.4 (inactive) | 0.333 (inactive) | 2.62 | -1.13 (inactive) | -0.282 | 1.67 | 1.12 | 0.0423
CCCC=C(CCC)[C@@H](NC(=O)Oc1ccc(F)cc1)c1ccc(C(=O)OC)cc1 | 0.415 | 0.175 | 0.0883 | 0.48 | 1.52 | -0.454 | 0.482 | -3.81 (inactive) | 0.794 | -0.121 | 0.598 | 0.876 (inactive) | 1.99 (inactive) | 2.32 (inactive) | 3 | -0.211 (inactive) | 0.212 | -0.149 | 0.775 | 0.601
